The whole screen tested about 5,500 compounds, of which about 2,000 (36%) were called active. Inconclusive results (about 18%) are left out. No stated cut-off is given here; in the data, active means normalized growth mostly below about 0.91 (no sharp cut-off); inconclusive means no clear call, values can overlap the other calls; inactive means mostly above about 0.92. The list shows a part of the results.
Test: chemical genetic growth profiling, strain panel (AID 1159580);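 further: tested at 20 µM; growth read once vehicle control cultures reached saturation at 30 °C; 1 = growth at the plate median or of vehicle wells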
Conditions: S. cerevisiae deletion strains, growth OD

Measured: normalized growth

O=C(O)CF
inactive: locus YAL013W, strain DEP1, stronger effect = lower value 0.998 | locus YAL021C, strain ccr4, stronger effect = lower value 1.01 | locus YAL026C, strain drs2, stronger effect = lower value 1.02 | locus YAL030W, strain snc1, stronger effect = lower value 1.02 | locus YBL061C, strain skt5, stronger effect = lower value 1.02 | locus YBR009C, strain hhf1, stronger effect = lower value 1.06 | locus YBR021W, strain FUR4, stronger effect = lower value 0.97 | locus YBR023C, strain chs3, stronger effect = lower value 1.03 | locus YBR171W, strain sec66, stronger effect = lower value 1.03 | locus YBR229C, strain ROT2, stronger effect = lower value 0.987 | locus YBR231C, strain swc5, stronger effect = lower value 1.01 | locus YBR279W, strain paf1, stronger effect = lower value 1.03 | locus YCL011C, strain gbp2, stronger effect = lower value 1.03 | locus YCL016C, strain dcc1, stronger effect = lower value 1.04 | locus YCL029C, strain bik1, stronger effect = lower value 0.975 | locus YCL061C, strain MRC1, stronger effect = lower value 1.02 | locus YCL069W, strain vba3, stronger effect = lower value 1.02 | locus YCR088W, strain abp1, stronger effect = lower value 1.02 | locus YDL005C, strain med2, stronger effect = lower value 1.02 | locus YDL035C, strain GPR1, stronger effect = lower value 1 | locus YDL040C, strain nat1, stronger effect = lower value 1.02 | locus YDL074C, strain BRE1, stronger effect = lower value 1.03 | locus YDL101C, strain DUN1, stronger effect = lower value 0.995 | locus YDL134C, strain PPH21, stronger effect = lower value 0.994 | locus YDL185W, strain tfp1, stronger effect = lower value 0.967 | locus YDL192W, strain arf1, stronger effect = lower value 0.98 | locus YDR001C, strain nth1, stronger effect = lower value 1.02 | locus YDR069C, strain doa4, stronger effect = lower value 1 | locus YDR101C, strain arx1, stronger effect = lower value 0.969 | locus YDR137W, strain rgp1, stronger effect = lower value 1.03 | locus YDR150W, strain NUM1, stronger effect = lower value 0.995 | locus YDR159W, strain sac3, stronger effect = lower value 0.997 | locus YDR162C, strain NBP2, stronger effect = lower value 1.03 | locus YDR195W, strain ref2 1 | locus YDR297W, strain sur2, stronger effect = lower value 1.03 | locus YDR318W, strain mcm21, stronger effect = lower value 0.965 | locus YDR334W, strain swr1, stronger effect = lower value 1.03 | locus YDR335W, strain msn5, stronger effect = lower value 1.03 | locus YDR388W, stronger effect = lower value 0.989 | locus YDR392W, strain spt3, stronger effect = lower value 0.981 | locus YDR502C, strain sam2, stronger effect = lower value 0.994 | locus YEL003W, strain gim4, stronger effect = lower value 1.03 | locus YEL037C, strain rad23, stronger effect = lower value 1.03 | locus YEL061C, strain CIN8 (second series), stronger effect = lower value 1.03 | locus YEL061C, strain CIN8, stronger effect = lower value 0.998 | locus YER015W, strain faa2, stronger effect = lower value 1.02 | locus YER016W, strain bim1, stronger effect = lower value 1.01 | locus YER110C, stronger effect = lower value 0.974 | locus YER111C, strain swi4, stronger effect = lower value 1.03 | locus YER155C, strain BEM2 (second series), stronger effect = lower value 1.01 | locus YER155C, strain BEM2, stronger effect = lower value 0.999 | locus YER167W, strain BCK2, stronger effect = lower value 0.985 | locus YFR010W, strain ubp6, stronger effect = lower value 1.03 | locus YGL078C, strain dbp3, stronger effect = lower value 0.99 | locus YGL086W, strain mad1, stronger effect = lower value 0.973 | locus YGL167C, strain pmr1, stronger effect = lower value 1.03 | locus YGL173C, strain kem1, stronger effect = lower value 1.03 | locus YGL227W, strain vid30, stronger effect = lower value 1.02 | locus YGL240W, strain doc1, stronger effect = lower value 1 | locus YGL248W, strain PDE1, stronger effect = lower value 0.992 | locus YGL253W, strain hxk2, stronger effect = lower value 1.01 | locus YGR078C, strain PAC10, stronger effect = lower value 1.03 | locus YGR135W, strain pre9, stronger effect = lower value 1.01 | locus YGR229C, strain SMI1, stronger effect = lower value 1.02 | locus YGR252W, strain gcn5, stronger effect = lower value 0.811 | locus YHR013C, strain ard1, stronger effect = lower value 1.07 | locus YHR027C, strain rpn1, stronger effect = lower value 1.02 | locus YHR030C, strain SLT2, stronger effect = lower value 0.988 | locus YHR079C, strain IRE1 (second series), stronger effect = lower value 0.979 | locus YHR094C, strain hxt1, stronger effect = lower value 0.995 | locus YHR129C, strain ARP1, stronger effect = lower value 0.998 | locus YHR142W, strain chs7, stronger effect = lower value 1.03 | locus YHR200W, strain rpn10, stronger effect = lower value 0.966 | locus YIL066C, strain RNR3, stronger effect = lower value 0.988 | locus YIL073C, strain SPO22, stronger effect = lower value 0.916 | locus YIL125W, strain kgd1, stronger effect = lower value 0.986 | locus YIR030C, strain dcg1, stronger effect = lower value 0.991 | locus YJL092W, strain hpr5, stronger effect = lower value 1.02 | locus YJL095W, strain BCK1 (second series), stronger effect = lower value 1.04 | locus YJL095W, strain BCK1, stronger effect = lower value 1.03 | locus YJL115W, strain asf1, stronger effect = lower value 1.02 | locus YJL129C, strain trk1, stronger effect = lower value 1.05 | locus YJL134W, strain LCB3, stronger effect = lower value 0.986 | locus YJL154C, strain vps35, stronger effect = lower value 1.02 | locus YJL164C, strain tpk1, stronger effect = lower value 1.04 | locus YJL166W, strain qcr8, stronger effect = lower value 1 | locus YJL168C, strain set2, stronger effect = lower value 0.986 | locus YJL187C, strain SWE1 (second series), stronger effect = lower value 1.01 | locus YJL187C, strain SWE1, stronger effect = lower value 1.02

— PubChem BioAssay AID1159580 (chemical genetic matrix, 2015)
